Most compounds without a hit are left out; they make up all but 2.4% or so of the library.
Hck-Nef inh: human Hck-Nef kinase inhibition. Recombinant Hck-YEEI plus Nef, Z-Lyte FRET kinase assay. inhibition, % at 20 µM. 0.68% of 220,000 active;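 active = Hck-Nef kinase inhibition above about 50%, limit read from the data; inactive = inhibition below that limit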;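 note: 0% = DMSO with Hck plus Nef and 100% = Hck alone without Nef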
Arbovirus inh: blocks arbovirus infection; arbovirus infection cell-based antiviral screen; inhibition, % at 10 µM; 0.37% of 200,000 active; AID 1251; in the data active = inhibition above about 30%
EP2 modulator: modulates human prostaglandin E2 receptor EP2 signaling | 0.83% of 260,000 active | EP2-expressing cells, cAMP HTRF FRET, PGE2 co-stimulation | P43116 | induction, % at 25 µM;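 active = compounds whose cAMP rise, as percent of the full-agonist control response, exceeds 60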;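 note: rat C6 glioma line stably carrying human EP2 under a CMV promoter; the protocol text gives 20 µM as final concentration; 100% = response of wells given 1 µM PGE2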
PGE2 EP2 inh: EP2 receptor (human) inhibition; P43116; inhibition, % at 25 µM; C6 glioma cells expressing human EP2, cAMP TR-FRET; cells stimulated with saturating PGE2; 0.52% of 260,000 active;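 active = percent inhibition above 40 after rounding to a whole number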;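 note: rat C6 glioma host cells with rolipram phosphodiesterase inhibitor present; the protocol text gives 20 µM as final concentration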
p97 inhibitor: human p97 ATPase inhibition | 0.42% of 220,000 active | P55072 | recombinant p97 ATPase, Kinase-Glo ATP luminescence, 3 h | inhibition, % at 8 µM; in the data active = inhibition above about 15%;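 note: 0% = DMSO vehicle and 100% = wells lacking enzyme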
Target sequence (P55072 whole entry, looked up): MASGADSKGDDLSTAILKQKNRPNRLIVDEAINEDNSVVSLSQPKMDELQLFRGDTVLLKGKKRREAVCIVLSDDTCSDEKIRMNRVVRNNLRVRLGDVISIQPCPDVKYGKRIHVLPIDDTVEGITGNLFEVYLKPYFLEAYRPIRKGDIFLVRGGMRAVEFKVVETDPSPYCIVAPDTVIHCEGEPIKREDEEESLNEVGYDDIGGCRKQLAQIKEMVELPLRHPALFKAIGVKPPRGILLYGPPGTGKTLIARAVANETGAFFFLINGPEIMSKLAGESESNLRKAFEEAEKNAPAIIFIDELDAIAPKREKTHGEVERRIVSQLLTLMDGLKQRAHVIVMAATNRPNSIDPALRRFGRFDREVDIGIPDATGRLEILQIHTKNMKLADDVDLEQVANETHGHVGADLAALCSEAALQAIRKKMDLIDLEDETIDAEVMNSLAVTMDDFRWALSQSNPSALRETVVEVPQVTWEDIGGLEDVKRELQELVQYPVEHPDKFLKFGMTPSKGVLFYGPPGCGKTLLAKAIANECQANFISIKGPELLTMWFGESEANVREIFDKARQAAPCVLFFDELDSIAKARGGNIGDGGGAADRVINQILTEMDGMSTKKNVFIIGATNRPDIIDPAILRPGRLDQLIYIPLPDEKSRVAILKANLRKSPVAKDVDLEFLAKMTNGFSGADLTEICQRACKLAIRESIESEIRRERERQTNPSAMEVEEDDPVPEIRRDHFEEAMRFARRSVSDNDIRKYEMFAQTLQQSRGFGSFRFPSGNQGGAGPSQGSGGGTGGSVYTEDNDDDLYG
Starred values were filed as active, the others as inactive; / = no result given.

SMILES	Hck-Nef inh	Arbovirus inh	EP2 modulator	PGE2 EP2 inh	p97 inhibitor
CC(C)C(=O)N1CCN(c2ccc(NC(=O)C(C)(C)C)cc2Cl)CC1	/	/	-1	14	/
C=CCNC(=O)c1onc(CSc2ccc(C(C)C)cc2)c1C(=O)O	1	36*	-3	21	-2
Cc1ccc(CNC(=O)c2ccc3c(=O)[nH]c4c(C(=O)NCC5CCCO5)sc(=S)n4c3c2)cc1 (stereo unspecified)	57*	-2	-70	7	2
O=C(C[N+]12CN3CN(CN(C3)C1)C2)c1ccc(-c2ccccc2)cc1	/	/	4	58*	/
COc1ccc(C(C(=O)NC(C)(C)C)N(Cc2cccs2)C(=O)c2csnn2)cc1 (stereo unspecified)	/	/	12	10	/
COc1ccc(NC(=S)NCCc2ccc(S(N)(=O)=O)cc2)c(OC)c1	25	14	-74	18	4
COc1ccc(C2CC(c3ccccc3)=NN2c2ccc(S(N)(=O)=O)cc2)cc1 (stereo unspecified)	108*	-32	20	6	-1
Cc1ccc(N=Nc2c(O)c(S(=O)(=O)O)cc3cc(S(=O)(=O)O)ccc23)c(C)c1	/	/	10	42*	/
O=C(O)Cc1cc(I)c(Oc2ccc(O)c(I)c2)c(I)c1	19	52*	28	20	3
CN(C)Cc1cc(C(C)(C)C)ccc1-c1ccc(C(C)(C)C)cc1CN(C)C	/	/	7	50*	/
COc1ccc(C2=NN(S(=O)(=O)c3ccccc3)C(c3ccccc3)C2)cc1 (stereo unspecified)	-23	/	40	8	5
Cc1ccc2nc(SCC(=O)Nc3cccc(I)c3)c(C#N)cc2c1	/	/	34	24	/
Cc1cccc(N2CCN(C(=O)C3COc4ccccc4O3)CC2)c1C (stereo unspecified)	1	36*	-15	7	-1
O=C(NCc1cccnc1)Nc1cccc2ccccc12	/	/	-22	12	/
CCCN1CCN(c2ncnc3c2nnn3Cc2ccccc2)CC1	-3	-25	-21	/	0
O=[N+]([O-])c1cc(Cc2cc([N+](=O)[O-])c3cccnc3c2O)c(O)c2ncccc12	/	/	-16	75*	/
c1ccc2c(c1)ncc1cccn12	2	1	5	7	10
Nc1ccc(N=Nc2ccc(-c3ccc(O)cc3)cc2)c2ccc(S(=O)(=O)O)cc12	/	/	-22	49*	/
CC(C)(C)C1=NN(CC(=O)NCc2ccco2)C(=O)c2cc3ccccc3n2C1	/	/	-19	/	/
CCOC(=O)c1cc(C(=O)c2cccs2)n2ccc(C(C)=O)cc12	25	-28	64*	10	2
C=CCn1c(=S)[nH]c2scc(-c3ccc(C)o3)c2c1=O	17	30	-7	34	-2
CCCCCCc1cc2cc(-c3nnc(-c4ccccc4O)o3)c(=O)oc2cc1O	-17	22	-12	9	0
CCOCCn1c(SCc2ccccc2)nc2c1c(=O)[nH]c(=O)n2C	10	-2	12	14	/
CCCCc1nc2sc3c(=O)[nH]cnc3c2c2c1CCCC2	0	/	61*	10	0
CCCn1c(=S)[nH]c2cc(OC)c(OC)cc2c1=O	15	-1	1	10	1
SMILES	Hck-Nef inh	Arbovirus inh	EP2 modulator	PGE2 EP2 inh	p97 inhibitor
O=C(O)C1C2C=CC3(CN(c4ccccc4F)C(=O)C13)O2 (stereo unspecified)	/	/	29	7	/
O=C(O)c1ccc(NC(=S)NC(=O)c2ccc(-c3ccccc3)cc2)cc1	30	26	-89	66*	6
Cc1ccc(NC(=O)Cn2cc(C(=O)C(C)C)c3ccccc32)c(C)c1	/	/	-38	11	/
Cc1cc(-c2cccs2)c(C#N)c(=S)[nH]1	-48	/	-15	5	2
CCCCCCn1c(=O)c(-c2ccccc2)c(O)c2ccccc21	-2	54*	38	20	-3
CCC(=O)Nc1ccc(NC(=O)CSc2nnc3c4c5c(sc4ncn23)CCCC5)cc1C	/	/	-42	16	/
COc1ccc2cc(C#N)c(SCC(=O)OC(C)C)nc2c1	/	/	84*	15	/
Cc1cc2cccc(C)c2nc1SCC(=O)c1ccccc1	/	/	69*	24	/
C[N+](C)(C)c1cc2c(nn1)Nc1ccccc1S2	/	/	-45	49*	/
O=C1CC(=O)N(Cc2ccco2)C(=O)N1	13	34*	24	/	8
COc1ccccc1-c1noc(-c2cc(OC)c(OC)c(OC)c2)n1	-3	3	6	6	0

Bioassay records: PubChem, several laboratories
